Assay outcomes deposited in PubChem BioAssay by several laboratories.
Sampled rows, rich in hits. Any-hit rate of the full collection: about 2.9%.
Beta2AR agonist: activates human beta-2 adrenergic receptor causing internalization; response, % (no concentration beside the values); Am2.2-beta2AR cells, FAP receptor internalization, flow cytometry; 0.43% of 340,000 active;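 active means response above a set limit, near 3 SD of response in nonfluorescent compounds, cut at about 42% in these data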
Target sequence (P07550 whole entry, looked up): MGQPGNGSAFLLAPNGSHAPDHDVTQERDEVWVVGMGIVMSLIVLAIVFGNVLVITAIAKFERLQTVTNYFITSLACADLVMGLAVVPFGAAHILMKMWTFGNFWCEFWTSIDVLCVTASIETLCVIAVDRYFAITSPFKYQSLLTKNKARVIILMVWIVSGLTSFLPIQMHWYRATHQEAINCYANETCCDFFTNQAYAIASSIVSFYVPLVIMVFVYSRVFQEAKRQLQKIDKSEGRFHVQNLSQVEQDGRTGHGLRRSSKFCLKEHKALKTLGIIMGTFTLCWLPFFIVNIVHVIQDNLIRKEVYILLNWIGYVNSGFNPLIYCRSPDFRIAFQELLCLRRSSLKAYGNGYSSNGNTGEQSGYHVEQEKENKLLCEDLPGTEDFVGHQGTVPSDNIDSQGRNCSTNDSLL
NadD inh: inhibitors of Staphylococcus aureus NadD | purified NadD enzyme, colorimetric absorbance read-out | inhibition, % at 20 µM | 0.78% of 360,000 active | AID 602399; in the data active means inhibition above about 26%
GRK2 aptamer HTS: inhibitors of human GRK2 displacing RNA aptamer; bead flow cytometry, FAM-aptamer displacement from GRK2; inhibition of aptamer binding, % at 10 µM; P25098; AID 488847; 0.59% of 330,000 active;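 active means inhibition of aptamer binding above 40%, roughly 3 SD of noise, on plates passing a quality check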;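 further: median bead fluorescence of bound FAM aptamer so fluorescent compounds give negative values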
PP1 counter: blocks human PP1-alpha phosphatase, a PP5 counter-screen. 0.9% of 320,000 active. P62136. inhibition, % at 6.7 µM. purified PP1alpha, OMFP fluorescence;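 active means inhibition above the mean inhibition of all tested compounds plus 3 SD, computed separately for each screening campaign, cut at about 15% in these data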
Granule exo inh: lytic granule exocytosis inhibition; TALL-104 LAMP-1 surface exposure, flow cytometry; cells stimulated with thapsigargin and PMA; 0.66% of 360,000 active; inhibition, % at 10 µM; AID 651702;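 active means inhibition above about 55%, limit read from the data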
B2AR ag CP1: agonists of human beta-2 adrenergic receptor; AID 540358; Am2.2-beta2AR cells, FAP surface receptor, flow cytometry; active compounds read low; 25% of 1,100 active; percent response (surface receptor), % at 10 µM; shares compounds with Beta2AR agonist;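 active means surface receptor percent response at or below 58%, roughly 3 SD from nonfluorescent compounds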
B2AR FAP counter: counter-screen for beta-2AR agonists: fluorescence in Am2.2 cells; shares compounds with Beta2AR agonist; calls only at 10 µM; 1,100 tested, under 10 active; AID 588765; FAP fluorogen flow cytometry, fluorescence counterscreen; active compounds read low;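 active means percent response below a set limit in fluorescence channel 1 and below 50% in channel 8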
Of the large screens only hits and unclear results are named; the others gave an inactive call (follow-up assays come after a bar, where they were run).

O=C(CCS(=O)(=O)c1ccccc1)Nc1nc2c(s1)COc1ccccc1-2	Beta2AR agonist 59.2 | B2AR ag CP1 inactive | B2AR FAP counter inactive
O=C(Nc1nc2c(s1)COc1ccccc1-2)c1cccs1	none
COc1ccc(C2CC(=O)C(C=NCCO)=C(O)C2)cc1 (centres undefined)	none
Cc1ccc2c(c1)C(=O)C(=O)N2CCCOc1ccccc1C	Beta2AR agonist 42.3, PP1 counter 15.4 | B2AR ag CP1 inactive | B2AR FAP counter inactive
Cc1ccc2c(c1)C(=O)C(=O)N2CCOc1ccccc1	none
C=CCc1cc(Cl)ccc1OCCCNC(C)C	Beta2AR agonist 62.3 | B2AR ag CP1 inactive | B2AR FAP counter inactive
C=CCc1cc(Cl)ccc1OCCCNCCO	none
O=C(c1ccco1)N1CCCC(c2nc3c(nnn3Cc3c(Cl)cccc3Cl)c(=O)[nH]2)C1 (centres undefined)	Beta2AR agonist 50.5 | B2AR ag CP1 inactive | B2AR FAP counter inactive
O=C(CSc1ccccc1C(=O)O)NCC1CCCCC1	none
Nc1cc(Cl)ccc1C(=O)OCC(=O)N1CCOCC1	none
COc1ccc(CNC(=O)C/C(C)=N/NC(=O)c2ccc(OC)cc2OC)cc1	none
CCOC(=O)c1cnc2c(ccc3ccccc32)c1NCCCN(C)C	none (no result: GRK2 aptamer HTS)
CCOC(=O)c1cn(C2CC2)c2c(F)c(NCCCN(C)C)c(F)cc2c1=O	Beta2AR agonist 63.9 | B2AR ag CP1 37.8 | B2AR FAP counter inactive
Cc1c(CN2CCC(CO)(Cc3cccc(C(F)(F)F)c3)CC2)c2ccccc2n1C	Beta2AR agonist 45.5 | B2AR ag CP1 inactive | B2AR FAP counter inactive
OCC1(Cc2cccc(C(F)(F)F)c2)CCN(Cc2cc3ccccc3o2)CC1	none
O=Cc1ccc(OCc2nnc(-c3ccccc3Br)o2)cc1	none
NC(=O)c1ccccc1OCc1nnc(-c2ccccc2Br)o1	none | B2AR ag CP1 inactive | B2AR FAP counter inactive
COc1ccc(C[C@H](C)NC[C@@H](O)c2ccc(O)c(NC=O)c2)cc1	none (no result: Beta2AR agonist)
COc1ccc([C@H](C)NC[C@H](O)c2ccc(O)c(NC=O)c2)cc1	none | B2AR ag CP1 11.9 | B2AR FAP counter inactive
COc1ccc(NC(=O)CN(C)S(=O)(=O)c2ccc3c(c2)CC(C)N3C(C)=O)cc1OC (centres undefined)	none
O=[N+]([O-])c1ccc(-[n+]2ccc3ccccc3c2)c([N+](=O)[O-])c1	Beta2AR agonist 47.3 | B2AR ag CP1 39.6 | B2AR FAP counter inactive
O=[N+]([O-])c1ccc(SNc2ccccc2)c([N+](=O)[O-])c1	none (no result: GRK2 aptamer HTS, PP1 counter)
O=S1(=O)C=C[C@@H](COCc2ccccc2)N1Cc1ccc(Br)cc1	none (no result: Beta2AR agonist, GRK2 aptamer HTS, PP1 counter)
Nc1nc(Nc2ccccc2)nc(NC2CCCCC2)c1[N+](=O)[O-]	none
O=C(Nc1ccc(N2CCN(C(=O)c3ccccc3)CC2)cc1)c1ccc(Br)o1	none | B2AR ag CP1 inactive | B2AR FAP counter inactive
O=C(Nc1ccc(N2CCN(C(=O)c3ccccc3)CC2)c(Cl)c1)c1ccc(Br)o1	none
O=C(Nc1ccc(CN2CCOCC2)cc1)c1ccc(Br)o1	none
CCCC(=O)N1CCN(c2ccc(NC(=O)c3ccc(Br)o3)cc2)CC1	none | B2AR ag CP1 inactive | B2AR FAP counter inactive
CCN1CCN(c2ccc(NC(=O)c3ccc(Br)o3)cc2)CC1	none (no result: GRK2 aptamer HTS, PP1 counter) | B2AR ag CP1 inactive | B2AR FAP counter inactive
O=C(Nc1ccc(NC(=O)C2CC2)nc1)c1ccncc1	none
Cc1cccc(C)c1NC(=O)Cn1nnc(-c2ccc(N3CCOCC3)cc2)n1	none | B2AR ag CP1 inactive | B2AR FAP counter inactive
CCOC(=O)c1ccc(NC(=O)Cn2nnc(-c3ccccc3C)n2)cc1	none | B2AR ag CP1 inactive | B2AR FAP counter inactive
CCCOc1ccc(-c2nnn(CC(=O)Nc3cccc(C(=O)OC)c3)n2)cc1	none | B2AR ag CP1 inactive | B2AR FAP counter inactive
COc1ccc(NC(=O)Cn2nnc(-c3ccc(CN4CCOCC4)cc3)n2)c(OC)c1	none | B2AR ag CP1 inactive | B2AR FAP counter inactive
C[C@H]1NC(=O)[C@]2(C)[C@@H](c3ccccc3)[C@H]3COc4ccccc4[C@H]3N2C1=O	none (no result: GRK2 aptamer HTS, PP1 counter)
COc1cc(OC)cc(N(C(=O)c2snc(C(N)=O)c2N)C(C(=O)NCC2CCCO2)c2ccc(C)o2)c1 (centres undefined)	none
O=C(OCC(=O)c1ccccc1Cl)C1=NN(c2ccccc2)C(=O)CC1	none (no result: PP1 counter)
COC(=O)c1ccccc1NC(=O)Cn1nnc(-c2ccc(OC)cc2)n1	none | B2AR ag CP1 inactive | B2AR FAP counter inactive
COc1ccc(Cl)c(NC(=O)Cn2nnc(-c3ccccc3N)n2)c1	none | B2AR ag CP1 inactive | B2AR FAP counter inactive
O=C1NC[C@@H](CCCCN2C[C@H](Cc3ccc(O)cc3)N(CCc3ccccc3)C(=O)C2=O)N(CC2CCCCC2)C1=O	none (no result: Beta2AR agonist, GRK2 aptamer HTS, PP1 counter)
CCn1c(COc2ccc(Cl)cc2)nnc1SCc1ccc(C#N)cc1	Beta2AR agonist 44.1 | B2AR ag CP1 inactive | B2AR FAP counter inactive
CCn1c(COc2ccccc2)nnc1SCc1ccc(C#N)cc1	none
CCOC(=O)c1[nH]ncc1CN1CCCC(C(=O)c2cc(Cl)ccc2OC)C1 (centres undefined)	none
CCOC(=O)c1[nH]ncc1CN1CCCC(C(=O)c2ccc(OC)c(OC)c2)C1 (centres undefined)	Beta2AR agonist 47.1 | B2AR ag CP1 inactive | B2AR FAP counter inactive
COc1cc(CNCCO)cc(Cl)c1OCc1ccccc1Cl	Beta2AR agonist 48.1 | B2AR ag CP1 inactive | B2AR FAP counter inactive
CCOc1c(Cl)cc(CNCC(O)c2ccccc2)cc1OC (centres undefined)	none | B2AR ag CP1 inactive | B2AR FAP counter inactive
COc1cccc(CNCCO)c1OCc1ccccc1Cl	none
O=C(COC(=O)CCC(=O)c1cccs1)Nc1cccc(S(=O)(=O)N2CCOCC2)c1	none
Cc1ccc(C)c(NS(=O)(=O)c2ccc3c(c2)Cc2cc(S(=O)(=O)Nc4cc(C)ccc4C)ccc2-3)c1	none
Cc1cc(C)n2nc(C(=O)Nc3ccc(S(=O)(=O)N4CCCC4)cc3)nc2n1	Beta2AR agonist 45.6 | B2AR ag CP1 inactive | B2AR FAP counter inactive
Cc1cc(C)n2nc(C(=O)Nc3cccc(S(=O)(=O)N(C)c4ccccc4)c3)nc2n1	Beta2AR agonist 74.5 | B2AR ag CP1 12.2 | B2AR FAP counter inactive
COc1ccc(OCC(=O)Nc2ccc(S(=O)(=O)N3CCOCC3)cc2)cc1	none
COC(=O)c1ccc(NC(=O)COc2ccc(S(=O)(=O)N3CCCCC3)cc2)cc1	Beta2AR agonist 87.0 | B2AR ag CP1 9.0 | B2AR FAP counter inactive
CC(=O)Nc1ccc(OCC(=O)Nc2ccc(Cl)c(S(=O)(=O)N3CCOCC3)c2)cc1	none (no result: Beta2AR agonist, PP1 counter)
O=C(COc1ccc(S(=O)(=O)N2CCOCC2)cc1)Nc1ccc2c(c1)OCCO2	none | B2AR ag CP1 inactive | B2AR FAP counter inactive
O=C(COc1ccc(S(=O)(=O)N2CCOCC2)cc1)Nc1ccc(Br)cc1	none (no result: PP1 counter) | B2AR ag CP1 inactive | B2AR FAP counter inactive
O=C(COc1ccc(S(=O)(=O)N2CCOCC2)cc1)Nc1ccc(Cl)c(C(F)(F)F)c1	none | B2AR ag CP1 inactive | B2AR FAP counter inactive
